Results on 93 molecules are retold here after PubChem BioAssay AID463173 (ICCB-Longwood Screening Facility, Harvard Medical School, 2010).

The campaign covered roughly 52,000 compounds. About 1,700 (3.3%) were called active. Many of the other results were omitted from the sample, so actives are more common in it than they were. Values without a mark were called inactive. Cut-off read from the data, not from the text of the source: active = survival mostly below about 52% (no sharp cut-off); inactive = mostly above about 56%.

The subject of the assay is Wild type. As to the kind of experiment: growth inhibition of S. aureus wild type versus tarO mutant, primary screen, teichoic acid synthesis inhibitors, RN4220, OD600 (AID 463173). The following applies: S. aureus RN4220 wild type/DeltatarO growth, OD600, 18 h, hits give low values, screened at 18.75 µg/mL (by protocol).
Consider `COc1ccc(NC(=O)c2ccc(NC(=O)CCS(=O)(=O)c3cccs3)cc2)cc1Cl`, for which the survival is 81%.
Consider `Cc1ccc(C)c(NC(=O)Cn2c(=O)n(CC3CCCO3)c(=O)c3ccccc32)c1` (stereo not drawn), for which the survival is 119%.
For `CCCN(C(=O)c1c(C)oc2ncn(CC(C)C)c(=O)c12)c1ccccc1C` the value was 59%; for `Cn1cc(S(=O)(=O)N2CCCC2)cc1C(=O)Nc1ccc(C(F)(F)F)cc1`, 109%.
On to `Cc1ccc2c(c1)c1c3n2CCN(C(=O)c2ccc(C(F)(F)F)cc2)C3CCC1` (stereo not drawn), for which the survival was 49%.
In the case of `Cc1cc(C)cc(-n2c(SCC(=O)N3CCCC3)nc3c([nH]c4ccccc43)c2=O)c1`, the survival was 69%.
Consider `CCC(Sc1nc(N)cc(=O)[nH]1)C(=O)NC(C)c1ccccc1` (stereo not drawn), for which the survival is 103%.
`N=C1SCC(=O)N1c1ccc(Cl)cc1`: the survival is 124%.
Under `Cc1cc(C)cc(NC(=O)COc2cccc3c(=O)n(C)ccc23)c1` stands 72%; under `Cc1ccccc1-c1nc(CS(=O)(=O)CC(=O)NCCCc2ccccc2)c(C)o1`, 138%; under `Fc1ccc(-n2ncc3c(NCCC4=CCCCC4)ncnc32)cc1`, 59%.
On to `Cc1cc(NC(=O)COCc2cc(-c3ccc(F)cc3)on2)ccc1Br`, for which the survival is 82%.
Take `CCOc1cc(C(=O)Nc2cccc3cccnc23)cc(OCC)c1OCC`: the survival was 23%.
For `COc1cccc(N2CCN(Cc3nnc(-c4ccc5c(c4)OCO5)o3)CC2)c1` the value was 102%.
Under `COc1ccc(-c2nc3cc(N=Cc4ccccc4O)ccc3o2)cc1` stands 111%.
Consider `Cc1nc(N2CCCC2)c2c(C(=O)Nc3cccc(Cl)c3)c(C)oc2n1`, for which the survival was -3% (active).
As to `CCOC(=O)C1=C(CN2CCN(c3ccccc3)CC2)NC(=O)NC1c1ccc(C)cc1` (stereo not drawn), the survival is 127%.
Under `COc1ccc(NC(=O)CSC2=Nc3ccccc3C3=NC(CCC(=O)NCc4ccco4)C(=O)N23)cc1` (stereo not drawn) stands 60%; under `COc1cccc2cc(C(=O)Nc3ccc(CC(=O)O)cc3)c(=O)oc12`, 73%.
As to `COCCN(Cc1ccc(C)c(Br)c1)S(=O)(=O)c1ccc2[nH]c(=O)ccc2c1`, the survival is -3% (active).
For `COc1ccccc1CNc1nc2ccc(C)cc2n2nnnc12`, the survival is -1% (active).
Under `COc1cccc(NC(=O)Cn2c(=O)n(Cc3ccc4c(c3)OCO4)c(=O)c3oc4ccccc4c32)c1` stands 80%.
As for `O=C(Nc1nc2ccc(S(=O)(=O)N3CCCC3)cc2s1)c1cccc(F)c1`, the survival is 63%.
`COCCCNc1nc2c(c(=O)n(Cc3ccc(F)cc3)c(=O)n2C)n1C`: the survival is 130%.
Consider `CCC(C)NC(=O)C1CCN(C(=O)c2ccc(-n3ccc4ccccc43)s2)CC1` (stereo not drawn), for which the survival was 55%.
Turning to `COc1ccccc1NC(=O)C1=C(C)Nc2c(C(=O)Nc3cccc(C)c3)cnn2C1c1ccccc1C` (stereo not drawn), the survival is 69%.
Turning to `Cc1ccc(CCNC(=O)c2sc3ncccc3c2-n2c(C)ccc2C)cc1`, the survival was 75%.
With `Cc1cc(C)n(-c2nc3ccccc3nc2Nc2cccc(C(F)(F)F)c2)n1`, the survival was 86%.
For `COc1ccc(-c2nnn(CC(=O)Nc3sc4c(c3C#N)CCCC4)n2)cc1`, the survival is 109%.
On to `CCOC(=O)c1cnc(N2CCN(c3cccc(C)c3C)CC2)c2ccccc12`, for which the survival is 85%.
In the case of `O=C(NC1CCCC1)c1ccc2c(=O)n(Cc3ccccc3)c(SCc3ccccc3F)nc2c1`, the survival is -3% (active).
In the case of `CCOc1ccccc1CNC(=O)CCc1c(C)nn(-c2ccc(N3CCCC3)nn2)c1C`, the survival was 71%.
Under `Cc1cccn2c(=O)c3cc(C(=O)NCC(C)C)sc3nc12` stands 80%.
Take `CCOC(=O)N1CCC2(CC1)OC(=O)C(C)=C2C(=O)NCc1cccc(OC)c1`: the survival is 131%.
For `CCc1cccc(NC(=O)CSc2ncc3c(n2)-c2ccccc2N(Cc2ccccc2C)S3(=O)=O)c1`, the survival was 0% (active).
Consider `Fc1ccc(C(c2nnnn2C2CCCC2)N2CCc3ccccc32)cc1` (stereo not drawn), for which the survival was 122%.
As to `O=C1CCSc2ccc(S(=O)(=O)Nc3ccc(Cl)c(C(F)(F)F)c3)cc2N1`, the survival was 81%.
Consider `Cc1cc(C)cc(NC(=O)C2CCN(S(=O)(=O)c3cn(C)cn3)CC2)c1`, for which the survival was 73%.
In the case of `CCCCOC(=O)c1cccc(NC(=O)/C=C/c2ccccc2Cl)c1`, the survival was 7% (active).
Turning to `Cc1cccc(C(=O)Nc2cccc(OCc3cc(=O)n4cccc(C)c4n3)c2)c1`, the survival is 76%.
Regarding `N#CCCSCc1ccc(C(=O)O)o1`, the survival is 107%.
With `COc1ccc(Cl)cc1NC(=O)Cn1nc(C(F)(F)F)c2c1CCCC2`, the survival was 9% (active).
Turning to `O=C(NCc1ccccc1)c1nc(S(=O)(=O)Cc2ccc(F)cc2)ncc1Cl`, the survival is -5% (active).
Consider `Cc1ccc(-c2onc(C)c2C)cc1S(=O)(=O)NCc1cccs1`, for which the survival is 119%.
For `Cc1ccoc1C(=O)Nc1ccccc1C(=O)O`, the survival is 102%.
`COc1cc2c(cc1OC)n(CC(=O)c1cccc(Cl)c1)c(=O)n1nc(CCn3nc(C)cc3C)nc21`: the survival was 74%.
For `O=c1cc(O)n(-c2ccccc2)c(=S)[nH]1`, the survival was 99%.
As to `CC1CCN(c2ccc(-c3cccc(NS(=O)(=O)c4ccc(Cl)s4)c3)nn2)CC1`, the survival is 71%.
Under `O=C(CCCn1c(=O)c2cccn2c2ccccc21)NCc1ccccc1Br` stands 55%; under `CCC1CCCCN1C(=O)COc1ccc(F)cc1` (stereo not drawn), 113%.
Under `CCOC(=O)c1c(NC(=O)c2cc(OCC)c(OCC)c(OCC)c2)sc2c1CCCCC2` stands 83%; under `Cc1ccc(-n2ncc3c(NCCC4=CCCCC4)ncnc32)cc1`, -3% (active).
In the case of `CCOCCc1nnc(NC(=O)C(=O)c2cc(C)n(-c3ccc(C)cc3C)c2C)s1`, the survival was 85%.
For `COc1ccc(CNS(=O)(=O)c2ccc(F)c(C(=O)Nc3c(C)cc(C)cc3C)c2)cc1` the value was 80%.
For the molecule `O=S(=O)(c1ccccc1)c1nc(-c2ccc(F)cc2)oc1NCc1ccccc1`, the survival is 84%.
With `CN(C)c1ccc(Nc2ncnc3sc4c(c23)CCCC4)cc1`, the survival is 124%.
In the case of `COc1ccc(OCC(O)Cn2c(C(C)C)nc3ccccc32)cc1` (stereo not drawn), the survival was 107%.
As for `COc1ccc(C)cc1S(=O)(=O)Nc1cccc(-c2ccc(N3CCC(C)CC3)nn2)c1`, the survival was -4% (active).
For `Cc1c(-c2ccccc2)c(=O)oc2ccc(OC(=O)N3CCOCC3)cc12`, the survival is 78%.
Consider `Cc1ccc(CN2c3ccccc3-c3nc(SCC(=O)NCc4ccccc4)ncc3S2(=O)=O)cc1`, for which the survival was -1% (active).
In the case of `CC(C)N(C(=O)Cn1cc(SCC(=O)Nc2ccccc2C(F)(F)F)c2ccccc21)C(C)C`, the survival is 105%.
`CC(=O)c1ccc(C(=O)N(Cc2cccnc2)c2nc3c(C)c(C)ccc3s2)cc1`: the survival is -3% (active).
Turning to `COC(=O)c1ccc([C@H]2Nc3ccc(S(=O)(=O)Nc4cccc(C)c4)cc3[C@H]3C=CC[C@H]32)cc1`, the survival was 68%.
Regarding `COc1cccc(-c2nc(CS(=O)(=O)CC(=O)N3CCN(c4ccccc4)CC3)c(C)o2)c1`, the survival was 94%.
For the molecule `CCc1ccc(NC(=O)Cn2nnc(C(=O)NCc3ccco3)c2N)cc1`, the survival is 94%.
Take `COC(=O)c1c(NC(=O)c2c(OC)cccc2OC)sc2c1CCCC2`: the survival was 3% (active).
Regarding `COc1ccc(Nc2cc(C(=O)NCc3ccccc3)c3ccccc3n2)cc1OC`, the survival was 83%.
Turning to `CC1CCN(C(=O)c2c(NC(=O)c3ccccc3F)sc3c2CCC(C(C)(C)C)C3)CC1` (stereo not drawn), the survival is -2% (active).
In the case of `Cc1cc(C)n(-c2nc3ccccc3nc2Nc2ccc(Cl)c(Cl)c2)n1`, the survival was 1% (active).
Under `O=C(O)CCNc1ccc(Cl)cn1` stands 86%.
Under `CCOC(=O)Cc1c(C)nc2cc(C)nn2c1C` stands 106%.
For `COc1ccc2c(C)cc(SCC(=O)Nc3nsc(-c4ccc(C(C)(C)C)cc4)n3)nc2c1` the value was 5% (active); for `CCOCCc1nn2c(=O)cc(COC(=O)c3ccc(NC(=O)c4cccs4)cc3)nc2s1`, 118%; for `Cc1ccc(C(=O)CSc2nc(-c3ccccc3)nc3c2CCCC3)c(C)c1`, 58%.
As for `CCc1cnc2c(c1SCC(=O)NCc1ccc(C)cc1)c(=O)n(C)c(=O)n2C`, the survival is 67%.
`CCOC(=O)c1cc(-c2ccccc2)n(CCC(=O)NCCc2ccccc2)c1C`: the survival is -2% (active).
For `COc1cccc(OCc2nc3ccccc3n2CCOc2ccccc2C)c1`, the survival was 55%.
On to `COc1cccc(NC(=O)CC2C(=O)OCCN2Cc2ccccc2)c1` (stereo not drawn), for which the survival is 161%.
Under `O=C(NCc1ccccc1Cl)c1ccc2oc(=O)n(Cc3ccccc3)c2c1` stands 81%.
`COc1ccc(N2CC(NC(=O)c3ccc(S(=O)(=O)N4CCCC4)cc3)CC2=O)cc1` (stereo not drawn): the survival was 118%.
Take `COc1cc(NC(=O)c2ccc(C)cc2)ccc1NC(=O)c1cc2ccccc2o1`: the survival was 75%.
Turning to `COc1ccccc1CNC(=O)c1cc2c(s1)-c1ccccc1OC2`, the survival was 92%.
As for `COc1cc(C(=O)N2CC(=O)Nc3ccc(C)cc3C2c2ccc(F)cc2)cc(OC)c1OC` (stereo not drawn), the survival is 147%.
In the case of `O=C(CCN1CCCCC1)Nc1ccccc1`, the survival was 110%.
For the molecule `Cc1c(Cl)cccc1NC(=O)Cn1nnc(-c2nc(-c3ccccc3)no2)c1N`, the survival was 55%.
As for `CC1CCN(C(=O)Cn2ncc3c4ccccc4n(Cc4ccc(Cl)cc4)c3c2=O)CC1`, the survival is 95%.
For `CC(=O)Nc1ccc(S(=O)(=O)Nc2ccc(-c3cn4c(C)csc4n3)cc2)cc1` the value was 69%; for `Oc1ccccc1-c1nc2cnccn2c1Nc1ccc(Cl)cc1`, -16% (active); for `CC(=O)Nc1ccc(N2CCN(Cc3ccccc3)CC2)cc1`, 106%.
Regarding `CCOC(=O)c1cccc(Nc2cc(-c3ccccc3)ncn2)c1`, the survival is 40%.
Under `CC(C)CCn1c(/C=C/c2ccccc2)nc2ccccc21` stands -1% (active); under `CCOC(=O)CSc1nnc(-c2ccc(OC)cc2)o1`, 72%; under `Cc1cc(C)cc(NC(=O)N2CCN(C(=O)c3nsc4ccccc34)CC2)c1`, 78%.
